Results published in ChEMBL document CHEMBL3988442, “University of Dundee, Small-Polar-MMV Screening Library” (2021).
For some assays here: Results with a measured potency or affinity are listed apart.

Experiments:
Design in all cases: scale not given: direction of the effect not stated beside the values
[1] = target: Protein translocase subunit SecA (Escherichia coli (strain K12)) (UniProt P10408); experiment: Assay to Identify E. coli SecA ATPase Inhibitors; format: functional; conditions: 30 µM
[2] = target: T1, Ubiquitin-activating enzyme e1, putative (Leishmania donovani (strain BPK282A1)) (UniProt E9BSI1); experiment: Leishmania donovani Ubiquitin Activating Enzyme (LdE1); format: functional; conditions: 30 µM
T1 sequence (whole entry): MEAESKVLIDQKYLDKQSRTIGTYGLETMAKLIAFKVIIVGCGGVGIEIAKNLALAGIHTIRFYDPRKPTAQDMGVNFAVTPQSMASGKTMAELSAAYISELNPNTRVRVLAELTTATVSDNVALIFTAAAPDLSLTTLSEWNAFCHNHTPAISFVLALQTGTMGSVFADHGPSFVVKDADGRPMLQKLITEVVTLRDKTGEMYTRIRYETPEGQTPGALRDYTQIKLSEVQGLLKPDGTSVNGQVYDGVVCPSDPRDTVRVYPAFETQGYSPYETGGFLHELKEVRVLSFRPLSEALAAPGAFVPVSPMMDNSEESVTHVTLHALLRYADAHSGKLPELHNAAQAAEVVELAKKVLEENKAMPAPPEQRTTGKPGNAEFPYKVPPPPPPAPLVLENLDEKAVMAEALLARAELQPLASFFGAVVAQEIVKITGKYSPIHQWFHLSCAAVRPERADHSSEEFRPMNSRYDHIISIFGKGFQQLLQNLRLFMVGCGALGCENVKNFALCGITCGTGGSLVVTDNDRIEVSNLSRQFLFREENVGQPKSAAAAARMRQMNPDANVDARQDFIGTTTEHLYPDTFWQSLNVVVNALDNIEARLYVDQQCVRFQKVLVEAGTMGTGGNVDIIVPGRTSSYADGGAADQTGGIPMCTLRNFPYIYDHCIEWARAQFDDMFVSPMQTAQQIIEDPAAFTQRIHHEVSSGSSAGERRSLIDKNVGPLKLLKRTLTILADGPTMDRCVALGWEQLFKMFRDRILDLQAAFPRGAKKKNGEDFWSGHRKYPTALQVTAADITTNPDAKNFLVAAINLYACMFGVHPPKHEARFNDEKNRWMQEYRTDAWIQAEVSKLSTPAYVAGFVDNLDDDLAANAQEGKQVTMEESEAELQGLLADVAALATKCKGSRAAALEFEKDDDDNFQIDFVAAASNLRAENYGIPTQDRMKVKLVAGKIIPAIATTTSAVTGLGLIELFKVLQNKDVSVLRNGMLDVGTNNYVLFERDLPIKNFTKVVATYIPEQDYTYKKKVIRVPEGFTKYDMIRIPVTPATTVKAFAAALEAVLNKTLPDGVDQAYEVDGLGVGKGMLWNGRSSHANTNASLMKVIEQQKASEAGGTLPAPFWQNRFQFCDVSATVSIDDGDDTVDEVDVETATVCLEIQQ

[3] = target: AMP-activated protein kinase, AMPK (Homo sapiens) (UniProt P54646+O43741+P54619+Q9UGJ0+Q9Y478+Q13131+Q9UGI9); experiment: AMP-dependent Kinase enzyme assay. An in vitro enzyme assay that detects ADP turnover that is directly proportional to AMPK activity. This uses naive AMPK that is activated during the assay with MK-8722; format: functional; conditions: 30 µM
[4] = target: Sialic acid-binding Ig-like lectin 9 (Homo sapiens) (UniProt Q9Y336); experiment: Hs-Siglec9 ALPHAscreen SOP 20170721; conditions: 10 µM
Trypanosoma cruzi = experiment: Trypanosoma cruzi phosphomannomutase and mannose-1-phosphate guanylyltransferase assay; format: functional; conditions: 10 µM
[5] = target: T2, Arginase-2, mitochondrial (Homo sapiens) (UniProt P78540); experiment: in vitro enzyme assay to detect the production of urea directly proportional to the activity of Arginase II; format: functional; conditions: 33.3 µM; note: in the data most compounds retested in dose-response had high values
T2 sequence (whole entry): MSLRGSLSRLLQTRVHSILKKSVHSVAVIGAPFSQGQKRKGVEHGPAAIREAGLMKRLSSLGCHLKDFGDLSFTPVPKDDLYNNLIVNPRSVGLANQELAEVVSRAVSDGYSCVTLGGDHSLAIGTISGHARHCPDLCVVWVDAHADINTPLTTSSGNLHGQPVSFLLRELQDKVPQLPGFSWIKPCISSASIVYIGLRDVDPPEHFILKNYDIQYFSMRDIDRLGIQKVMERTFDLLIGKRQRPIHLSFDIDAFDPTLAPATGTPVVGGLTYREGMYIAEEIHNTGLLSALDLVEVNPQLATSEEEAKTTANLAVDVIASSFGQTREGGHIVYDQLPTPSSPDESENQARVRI

[6] = target: T3, Proteasome subunit beta (Trypanosoma cruzi) (UniProt O96673); experiment: Trypanosoma cruzi proteasome chymotrypsin-like activity (TcProtChymo) assay.; note: in the data most compounds retested in dose-response had high values; format: functional; conditions: 9.37 µM
T3 sequence (whole entry): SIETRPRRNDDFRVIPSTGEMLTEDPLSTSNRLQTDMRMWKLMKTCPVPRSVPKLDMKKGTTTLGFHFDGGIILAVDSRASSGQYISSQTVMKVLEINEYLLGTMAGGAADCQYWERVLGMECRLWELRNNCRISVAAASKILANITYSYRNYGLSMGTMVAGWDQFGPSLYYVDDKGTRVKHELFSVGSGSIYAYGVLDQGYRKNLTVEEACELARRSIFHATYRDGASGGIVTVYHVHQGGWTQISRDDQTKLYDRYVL

Homo sapiens = organism: Homo sapiens; experiment: To identify inhibition of the IFN signalling (Jak-Stat) pathway via expression of an eGFP reporter gene under the control of an IFN-stimulated response element (ISRE) containing MxA promoter.; format: functional; conditions: 30 µM
[7] = target: T4, Tyrosyl-tRNA synthetase, putative (Trypanosoma cruzi (strain CL Brener)) (UniProt Q4DSP6); experiment: Trypanosoma cruzi tyrosyl tRNA synthetase (TcYRS) _High Tyrosine SOP; format: functional; conditions: 30 µM; note: in the data most compounds retested in dose-response had high values
T4 sequence (whole entry): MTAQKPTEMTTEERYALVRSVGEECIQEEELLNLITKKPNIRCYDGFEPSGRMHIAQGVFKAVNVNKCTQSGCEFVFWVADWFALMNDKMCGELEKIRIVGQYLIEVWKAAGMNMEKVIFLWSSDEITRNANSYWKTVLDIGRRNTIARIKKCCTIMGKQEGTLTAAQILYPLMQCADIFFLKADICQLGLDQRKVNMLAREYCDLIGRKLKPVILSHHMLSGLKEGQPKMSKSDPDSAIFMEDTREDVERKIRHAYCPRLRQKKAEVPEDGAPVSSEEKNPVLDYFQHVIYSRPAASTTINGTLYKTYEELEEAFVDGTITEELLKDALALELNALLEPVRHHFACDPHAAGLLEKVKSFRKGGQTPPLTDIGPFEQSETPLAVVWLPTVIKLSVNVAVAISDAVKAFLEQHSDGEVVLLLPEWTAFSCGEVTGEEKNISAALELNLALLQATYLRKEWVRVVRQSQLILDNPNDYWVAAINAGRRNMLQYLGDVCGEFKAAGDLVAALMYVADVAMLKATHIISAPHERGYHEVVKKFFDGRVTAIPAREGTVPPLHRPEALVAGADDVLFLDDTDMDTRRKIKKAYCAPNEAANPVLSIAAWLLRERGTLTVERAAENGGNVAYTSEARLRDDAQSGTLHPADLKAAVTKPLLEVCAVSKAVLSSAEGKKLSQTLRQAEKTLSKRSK

[8] = target: T4, Tyrosyl-tRNA synthetase, putative (Trypanosoma cruzi (strain CL Brener)); experiment: Trypanosoma cruzi tyrosyl tRNA synthetase (TcYRS) SOP; format: functional; conditions: 30 µM
[9] = target: Chromo domain-containing protein 1 (Saccharomyces cerevisiae (strain ATCC 204508 / S288c) (Baker's yeast)) (UniProt P32657); experiment: ScCHD-1 Enzyme Inhibition Assay; format: functional; conditions: 30 µM; note: in the data most compounds retested in dose-response had high values
Chain of Chromo domain-containing protein 1 (Saccharomyces cerevisiae (strain ATCC 204508 / S288c) (Baker's yeast)) (P32657 whole entry, the tested form may be a part): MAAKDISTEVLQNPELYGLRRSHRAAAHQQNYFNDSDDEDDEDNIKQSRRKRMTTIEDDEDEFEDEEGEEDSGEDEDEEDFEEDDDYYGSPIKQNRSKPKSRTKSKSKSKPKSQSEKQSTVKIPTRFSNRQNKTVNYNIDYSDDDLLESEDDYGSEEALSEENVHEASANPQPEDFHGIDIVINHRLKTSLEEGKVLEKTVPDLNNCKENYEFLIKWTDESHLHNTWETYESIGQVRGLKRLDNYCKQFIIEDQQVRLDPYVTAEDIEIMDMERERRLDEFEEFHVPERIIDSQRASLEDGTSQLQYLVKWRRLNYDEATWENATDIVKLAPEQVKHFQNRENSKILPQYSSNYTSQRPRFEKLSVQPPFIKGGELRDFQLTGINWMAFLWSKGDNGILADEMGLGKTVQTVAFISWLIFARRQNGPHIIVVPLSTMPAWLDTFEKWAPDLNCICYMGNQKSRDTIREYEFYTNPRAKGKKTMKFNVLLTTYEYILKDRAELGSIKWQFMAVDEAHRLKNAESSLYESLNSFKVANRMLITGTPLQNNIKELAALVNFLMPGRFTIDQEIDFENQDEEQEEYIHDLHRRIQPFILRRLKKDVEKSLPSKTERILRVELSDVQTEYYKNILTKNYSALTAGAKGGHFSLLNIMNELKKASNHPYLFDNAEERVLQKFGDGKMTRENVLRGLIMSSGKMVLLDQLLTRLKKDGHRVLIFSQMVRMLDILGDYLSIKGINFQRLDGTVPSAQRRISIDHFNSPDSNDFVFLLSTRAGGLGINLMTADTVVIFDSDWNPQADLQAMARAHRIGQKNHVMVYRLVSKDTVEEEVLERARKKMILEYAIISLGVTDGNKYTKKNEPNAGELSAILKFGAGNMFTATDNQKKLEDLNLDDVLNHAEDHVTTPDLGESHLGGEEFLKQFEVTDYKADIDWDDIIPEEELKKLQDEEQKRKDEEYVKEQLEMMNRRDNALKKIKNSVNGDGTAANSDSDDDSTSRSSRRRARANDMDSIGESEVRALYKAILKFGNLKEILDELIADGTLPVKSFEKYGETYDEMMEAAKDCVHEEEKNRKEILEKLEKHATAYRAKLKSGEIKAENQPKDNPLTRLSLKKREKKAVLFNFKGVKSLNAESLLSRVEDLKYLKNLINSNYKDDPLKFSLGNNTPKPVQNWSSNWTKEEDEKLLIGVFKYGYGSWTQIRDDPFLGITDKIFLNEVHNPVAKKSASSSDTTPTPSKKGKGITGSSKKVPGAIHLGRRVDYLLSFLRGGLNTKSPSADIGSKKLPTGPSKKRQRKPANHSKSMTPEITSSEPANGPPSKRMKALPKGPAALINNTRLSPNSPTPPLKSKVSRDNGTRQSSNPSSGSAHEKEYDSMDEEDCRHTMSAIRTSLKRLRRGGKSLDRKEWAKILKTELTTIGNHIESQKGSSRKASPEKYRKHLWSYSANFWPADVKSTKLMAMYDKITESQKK

Chain of Sialic acid-binding Ig-like lectin 9 (Homo sapiens) (Q9Y336 whole entry): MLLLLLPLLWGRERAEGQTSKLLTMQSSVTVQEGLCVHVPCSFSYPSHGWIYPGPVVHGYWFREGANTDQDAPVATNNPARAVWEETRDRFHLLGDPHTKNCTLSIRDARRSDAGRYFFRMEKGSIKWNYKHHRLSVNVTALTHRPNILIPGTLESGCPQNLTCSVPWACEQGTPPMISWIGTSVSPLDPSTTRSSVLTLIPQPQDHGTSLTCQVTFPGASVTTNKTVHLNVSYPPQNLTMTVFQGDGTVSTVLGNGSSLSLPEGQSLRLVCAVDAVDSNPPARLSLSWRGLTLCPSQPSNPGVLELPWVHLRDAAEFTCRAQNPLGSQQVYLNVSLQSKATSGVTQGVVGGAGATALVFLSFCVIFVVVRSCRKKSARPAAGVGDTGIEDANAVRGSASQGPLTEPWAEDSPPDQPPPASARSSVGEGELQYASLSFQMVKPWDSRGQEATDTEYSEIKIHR
Chain of Protein translocase subunit SecA (Escherichia coli (strain K12)) (P10408 whole entry): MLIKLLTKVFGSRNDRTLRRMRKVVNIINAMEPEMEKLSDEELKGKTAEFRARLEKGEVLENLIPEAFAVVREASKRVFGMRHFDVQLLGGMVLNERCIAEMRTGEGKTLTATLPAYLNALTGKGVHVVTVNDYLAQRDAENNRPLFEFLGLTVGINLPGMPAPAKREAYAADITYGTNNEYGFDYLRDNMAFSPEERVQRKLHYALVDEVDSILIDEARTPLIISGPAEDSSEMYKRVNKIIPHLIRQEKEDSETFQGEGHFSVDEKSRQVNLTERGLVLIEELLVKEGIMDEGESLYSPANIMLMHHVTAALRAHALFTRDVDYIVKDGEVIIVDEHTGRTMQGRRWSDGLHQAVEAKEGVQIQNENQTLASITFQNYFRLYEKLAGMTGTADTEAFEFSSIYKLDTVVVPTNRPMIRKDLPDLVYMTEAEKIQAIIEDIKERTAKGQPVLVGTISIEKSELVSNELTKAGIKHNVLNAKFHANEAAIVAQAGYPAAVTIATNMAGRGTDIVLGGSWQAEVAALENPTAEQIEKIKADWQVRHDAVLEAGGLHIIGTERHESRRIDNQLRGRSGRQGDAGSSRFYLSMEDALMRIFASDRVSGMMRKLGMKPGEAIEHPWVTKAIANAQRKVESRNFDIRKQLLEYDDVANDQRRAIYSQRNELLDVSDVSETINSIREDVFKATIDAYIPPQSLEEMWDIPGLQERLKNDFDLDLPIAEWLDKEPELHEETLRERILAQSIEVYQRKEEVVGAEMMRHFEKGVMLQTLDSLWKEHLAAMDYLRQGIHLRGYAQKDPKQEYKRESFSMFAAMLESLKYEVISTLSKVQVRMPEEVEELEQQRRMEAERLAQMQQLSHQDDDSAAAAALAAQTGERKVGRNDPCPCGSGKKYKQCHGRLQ

| Compound | Percent Effect [1] [%] | Percent Effect [2] [%] | Percent Effect [3] [%] | Percent Effect [4] [%] | Percent Effect (Trypanosoma cruzi) [%] | Percent Effect [5] [%] | Percent Effect [6] [%] | Percent Effect (Homo sapiens) [%] | Percent Effect [7] [%] | Percent Effect [8] [%] | Percent Effect [9] [%] |
| --- | --- | --- | --- | --- | --- | --- | --- | --- | --- | --- | --- |
| COc1ccccc1CN1C(=O)O[C@@H]2CN(c3nccs3)C[C@@H]21 | -8.53 | 0 | 2 | 2.51 | -5.75 | -3.12 | 11.2 | 15.3 | 2.73 | 3.7 | -3.84 |
| Cc1nc(C)n(CC2CCCN(Cc3nc(C4CC4)no3)C2)n1 (configuration not stated) | -2.19 | 21.6 | -9.55 | 4.88 | 3.11 | -4.41 | 12.8 | 2.75 | 8.37 | 23.5 | -12.5 |
| CCn1nc(CC(C)C)cc1C(=O)N1C[C@H](O)[C@@H](N2CCCCC2)C1 | -3.95 | 16 | -4.12 | 15.8 | 6.33 | 4.69 | 12.6 | -6.25 | 2.73 | 13.6 | -6.08 |
| CC(=O)N1CCC(Cc2cnc(-c3c(C)n[nH]c3C)cn2)C1 (configuration not stated) | -5.08 | 0 | 10 | -2.02 | 1.97 | 0.233 | 4.67 | -10.8 | 3.19 | 1.28 | 0.0811 |
| COc1ccc(NC(=O)CCC2CCCN(Cc3ncon3)C2)cc1Cl (configuration not stated) | -3.35 | 10.7 | -3.08 | 17.1 | 2.82 | 7.81 | 24.8 | -6.37 | 8.2 | 18.5 | 92.7 |
| O=C1C(NS(=O)(=O)c2cc(F)cc(F)c2)CCN1Cc1ccccc1 (configuration not stated) | -4.38 | 12.7 | -1.14 | -3.2 | 6.52 | 1.52 | 13.7 | 0.58 | 6.4 | 1.27 | -7.02 |
| CC(C(=O)NCc1ccnc(N(C)C)c1)n1cncn1 (configuration not stated) | -2.02 | 2.7 | -7.17 | 7.55 | 8.88 | -0.476 | 17.2 | -1.73 | 5.82 | 9.76 | -3.72 |
| O=C(COc1coc(CN2CCCCCC2)cc1=O)c1ccccc1 | -5.87 | -7.89 | -1.88 | -6.78 | -3.6 | -1.18 | 9.49 | -1.04 | 3.19 | 0 | 72.3 |
| CCCc1nc(CN2CCN(CC(O)c3ccccc3)CC2)no1 (configuration not stated) | -2.75 | 11.4 | -0.305 | 1.98 | -1.54 | 4.09 | 8.23 | 7.59 | 5.21 | -2.53 | -26.1 |
| COc1ccc(CN2CCn3cc(CN4CCN(C)CC4)nc3C2)cc1 | -4.41 | 8.11 | 4.53 | -5.52 | -2.83 | 4.78 | 18.4 | -7.72 | -2.16 | 5.13 | 3.23 |
| CCOc1ccccc1-c1noc(CN2CC(n3cccn3)C2)n1 | -1.57 | 2.6 | 2.37 | -3.32 | 8.13 | -3.16 | 2.99 | 4.34 | 0.952 | 7.06 | -6.41 |
| O=C([C@H]1CCCO1)N1CCc2ncnc(NC3CC3)c2CC1 | 1.86 | 0 | -0.252 | -2.06 | -5.47 | 5 | 12.4 | 3.34 | 9.9 | 13.4 | -4.91 |
| c1ccc(-c2noc(CN3CCC(c4ccn[nH]4)CC3)n2)cc1 | 1.64 | -8.11 | -9.82 | 9.87 | 3.09 | 26.2 | 21.9 | -10.4 | 4.76 | 14.6 | -1.3 |
| Cc1nc(C)n(CC2CCCCN2CC(=O)Nc2cccnc2)n1 (configuration not stated) | -1.75 | 4.17 | -8.52 | 22 | 3.98 | 9.71 | 8.25 | -0.793 | 5.26 | 10.3 | -2.02 |
| Cc1cc(C(=O)N2CC[C@@H]3CN(c4ncccn4)CCO[C@@H]3C2)c(C)o1 | -0.56 | 16.2 | -3.77 | -14.6 | 0.0978 | 6.69 | 29 | -4.39 | 6.49 | 20.5 | -4.19 |
| O=C(NCC(O)c1cccc(F)c1)c1cccnc1O (configuration not stated) | -5.99 | 16.4 | -2.16 | 7.14 | 9.52 | -4.79 | 5.05 | 7.58 | 7.29 | 13.6 | -7.57 |
| CC(C)(C)C(=O)N1CCC2(COCc3cnc(N4CCOCC4)nc32)C1 (configuration not stated) | -4.89 | 4 | 3.79 | 6.02 | -2.36 | -7.57 | 9.06 | -1.15 | 2.12 | 2.56 | -1.68 |
| O=C(c1cnccn1)N1CCN(Cc2csc(-c3ccccc3)n2)CC1 | -3.77 | -2.7 | 9.72 | -0.413 | -6.04 | 0.185 | 0.898 | 19.6 | -4.95 | -1.22 | 7.87 |
| COCc1ccccc1CNCc1c(C)nn(C)c1N(C)C | -5.19 | 10.8 | -41.2 | 6.46 | -0.849 | 0 | -5.04 | -1.56 | 9.36 | 6.17 | -5.6 |
| Cc1nc(O)c2nnn(C[C@H]3CCCN3C(=O)CCC3CCCC3)c2n1 | -1.52 | -4.05 | 9.5 | -1.58 | -1.78 | -1.62 | 2.5 | -0.726 | -1.07 | -1.3 | 13.7 |
| Cc1ccc([C@]2(O)CC[C@H]3CN(Cc4cc(C)c(O)c(C)c4)C[C@H]32)nc1 | -2.94 | 6.76 | 23.7 | 8.26 | -2.37 | -5.34 | 8.58 | 11.6 | 0 | 6.49 | -9.68 |
| COc1ccc(NC(=O)N2CCCC2c2ccco2)cc1OC (configuration not stated) | 0.301 | 13 | 7.21 | -3.22 | -4.24 | -0.645 | 9.57 | 19.6 | -5.29 | 14.1 | -9.73 |
